PubChem BioAssay AID1974 (The Scripps Research Institute Molecular Screening Center, 2009)
Where “and” joins values, the source holds several entries; their conditions need not be identical. Equal entries are not always repeated. The whole screen tested about 300,000 compounds, of which about 3,200 (1.1%) were called active. Many of the other results were omitted from the sample, so actives are more common in it than they were. Values without a mark were called inactive.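 The calls were made as follows: active = inhibition above the campaign mean inhibition plus 3 SD (cut at about 35% in these data); inactive = the rest.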

These compounds were tested against Glutathione S-transferase omega-1 (Homo sapiens) (UniProt P78417) (assay: inhibitors of recombinant GSTO1, primary screen, counter-screen for RBBP9 inhibitor project, biochemical, fluorescence polarization (AID 1974;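 also: 0% = GSTO1-1 with DMSO and 100% = wells lacking GSTO1-1 enzyme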)). Details: recombinant GSTO1, activity-based probe fluorescence polarization; at 5.96 µM; active compounds read high.
Sequence of Glutathione S-transferase omega-1 (Homo sapiens) (P78417 whole entry, looked up): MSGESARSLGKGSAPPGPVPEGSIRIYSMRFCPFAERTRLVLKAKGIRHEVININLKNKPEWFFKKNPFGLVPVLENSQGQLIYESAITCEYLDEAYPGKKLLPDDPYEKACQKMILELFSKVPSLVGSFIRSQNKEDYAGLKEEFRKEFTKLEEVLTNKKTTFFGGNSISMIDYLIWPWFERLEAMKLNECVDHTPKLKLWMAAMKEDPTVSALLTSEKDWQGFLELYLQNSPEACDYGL

Q: For `COc1ccc(N(C(=O)c2cccnc2)S(=O)(=O)c2ccc(OC)c(OC)c2)cc1`, which inhibition is on record?
A: Its inhibition is 8.53%.

Q: `COc1ccc(CNC(=O)CNC(=O)c2sc3ccccc3c2Cl)cc1OC` was tested. Which inhibition did it give?
A: Its inhibition is -3.56%.

Q: For `CN(C)C1=NC[C@H](Cc2ccccc2)N1CCc1ccc(F)cc1`, which inhibition is on record?
A: Its inhibition is 0.73%.

Q: How did the inhibition turn out when `CCC1(c2ccccc2)NC(=O)N(CC(=O)Nc2ccccc2C(=O)NC2CCCC2)C1=O` (configuration not stated) was run?
A: The inhibition was 8.02%.

Q: `O=[N+]([O-])c1ccc(O)c(/C=N/Nc2ccccc2[N+](=O)[O-])c1` was tested. Which inhibition did it give?
A: The inhibition was 0.98%.

Q: `COc1ccc(C(CNC(=O)c2ccc(NS(=O)(=O)c3ccc(F)c(C)c3)cc2)N(C)C)cc1` (configuration not stated) was tested. Which inhibition did it give?
A: The inhibition was -9.5%.

Q: `CC1=C(N2CCN(c3ncccn3)CC2)CCC1=O` was tested. Which inhibition did it give?
A: The inhibition was -2.06%.

Q: `COc1cc(CC(=O)N/N=C/c2ccccc2)c([N+](=O)[O-])cc1OC` was tested. Which inhibition did it give?
A: Its inhibition is -0.51%.

Q: For `CC(NC(=O)COC(=O)c1cc(=O)[nH]c2ccccc12)c1ccccc1` (configuration not stated), which inhibition is on record?
A: The inhibition was -7.45%.

Q: `COc1ccc(NC(=O)CN(C)C(=O)c2cc(-c3ccc(C)o3)nc3ccccc23)cc1` was tested. Which inhibition did it give?
A: The inhibition was 5.17%.

Q: How did the inhibition turn out when `Cc1cc(OCC(=O)N(C)c2c(N)n(Cc3ccccc3)c(=O)[nH]c2=O)c(C(C)C)cc1Cl` was run?
A: The inhibition was 0.25%.

Q: With `O=C(c1ccncc1)N1CCN(S(=O)(=O)c2cc(C(F)(F)F)cc(C(F)(F)F)c2)CC1` as the compound, how does the inhibition read?
A: The inhibition was 2.8%.

Q: `O=C(CSc1cccc2cccnc12)N/N=C/c1cccnc1` was tested. Which inhibition did it give?
A: Its inhibition is 36.6% (active).

Q: How did the inhibition turn out when `Cc1n[nH]c(=O)c2c(NC(=O)CSc3ccccc3F)oc(C)c12` was run?
A: The inhibition was -2.53%.

Q: With `NNC(=O)c1oc2nc(-c3ccccc3)cc(-c3ccco3)c2c1N` as the compound, how does the inhibition read?
A: Its inhibition is 38.1% (active).

Q: For `Cc1cc(C)c(S(=O)(=O)NCC(c2ccc3c(c2)OCO3)N2CCOCC2)c(C)c1` (configuration not stated), which inhibition is on record?
A: Its inhibition is 3.98%.

Q: With `O=C1CCCN1C(=O)COc1ccc([N+](=O)[O-])cc1` as the compound, how does the inhibition read?
A: Its inhibition is -4.91%.

Q: `Cc1csc2nc(O)c(C(=O)NCCN3CCOCC3)c(=O)n12` was tested. Which inhibition did it give?
A: Its inhibition is -2.86%.

Q: For `CCOC(=O)c1ccccc1C(=O)N1CCOCCOCCOCC1`, which inhibition is on record?
A: Its inhibition is 0.47%.

Q: How did the inhibition turn out when `CCOC(=O)c1c(-c2ccc(C)cc2)csc1/N=C(\C)C1=C(O)c2ccccc2C1=O` was run?
A: Its inhibition is 7.75%.

Q: For `CCC(C)NC(=O)C1c2ccccc2Oc2ccccc21` (configuration not stated), which inhibition is on record?
A: Its inhibition is 2.29%.

Q: How did the inhibition turn out when `COc1ccc(N2CCN(S(=O)(=O)c3cc4c5c(c3)C(C)C(=O)N5CCC4)CC2)cc1` (configuration not stated) was run?
A: The inhibition was 8.18%.

Q: With `Oc1ccc(CNc2ccccc2O)cc1` as the compound, how does the inhibition read?
A: The inhibition was 41.7% (active).

Q: Which inhibition does the source give for `OCC[C@H]1C[C@@H](O)[C@H](O)[C@]2(OCCCc3ccccc32)O1` here?
A: The inhibition was -3.33%.

Q: For `Cc1ccc(S(=O)(=O)N(C)c2ccc(OCC(=O)OCC(=O)N(CC#N)c3ccccc3)cc2)cc1`, which inhibition is on record?
A: Its inhibition is 2.81%.

Q: For `CC(=O)N1CCN(C(=O)c2cc(-c3ccc(C)o3)nc3ccccc23)CC1`, which inhibition is on record?
A: The inhibition was 5.42%.

Q: With `O=C(CCCn1c(SCC(=O)c2ccc(F)cc2)nc2ccccc2c1=O)NCc1ccco1` as the compound, how does the inhibition read?
A: Its inhibition is 5.62%.

Q: With `O=C(O)Cc1csc(-c2cccc(Oc3ccccc3)c2)n1` as the compound, how does the inhibition read?
A: The inhibition was 2.72% and 8.12%.

Q: For `Cc1ccc(SCc2cc(=O)[nH]c(N3CCCCC3)n2)cc1`, which inhibition is on record?
A: Its inhibition is -1.38%.

Q: Which inhibition does the source give for `CCOC(=O)c1cc(NC(=O)c2cccnc2)ccn1` here?
A: Its inhibition is 11.6%.

Q: `CCCC(=O)N1c2ccccc2NC2=C(C(=O)CCC2)C1c1ccc(F)cc1` (configuration not stated) was tested. Which inhibition did it give?
A: The inhibition was -0.62%.

Q: With `O=c1c(/C=N/O)coc2ccc(Cl)cc12` as the compound, how does the inhibition read?
A: The inhibition was 38.5% (active).

Q: For `Cc1[nH][nH]c(=O)c1C(c1ccc(-c2ccc(Cl)cc2)o1)c1c(C)[nH][nH]c1=O`, which inhibition is on record?
A: Its inhibition is 65.6% (active).

Q: `NC(=O)C1CCN(C(=O)c2cn(-c3ccccc3)nc2-c2cccnc2)CC1` was tested. Which inhibition did it give?
A: Its inhibition is 4.31%.

Q: Which inhibition does the source give for `O=C(CNC(=O)C1COc2ccccc2O1)N/N=C/c1cc(Br)c(O)c(Br)c1` (configuration not stated) here?
A: The inhibition was -6.29%.

Q: `CCOc1ccc(CCNC(=O)CN2C(=O)NC3(CCc4ccccc43)C2=O)cc1OCC` (configuration not stated) was tested. Which inhibition did it give?
A: Its inhibition is 1.55%.

Q: For `CN1CCN(/N=C/c2ccc(-c3ccc([N+](=O)[O-])cc3)o2)CC1`, which inhibition is on record?
A: Its inhibition is 3.62%.

Q: Which inhibition does the source give for `Cc1ccc([C@@H]2CC=C(C(=O)O)[C@H](c3cccc(Cl)c3)N2S(=O)(=O)c2ccc(C)cc2)cc1` here?
A: The inhibition was -107%.

Q: For `CCCN1CC=C2C(C#N)=C(N)C(C#N)(C#N)C(c3cc(OC)ccc3OC)C2C1` (configuration not stated), which inhibition is on record?
A: The inhibition was 3.38%.

Q: Which inhibition does the source give for `O=C(CCn1c(SCC(=O)c2ccccc2)nc2ccccc2c1=O)NCc1ccc(F)cc1` here?
A: The inhibition was 62.5% (active).

Q: With `CC(C)(C)OC(=O)c1c(N)n(CCCN2CCCC2=O)c2nc3ccccc3nc12` as the compound, how does the inhibition read?
A: The inhibition was 63.9% (active).

Q: Which inhibition does the source give for `Cc1ccc(SCC2=NNC(=O)C2)cc1` here?
A: The inhibition was 42.2% (active).

Q: With `CO[C@@H]1[C@@H](OC(N)=O)[C@@H](O)C(Oc2ccc3c(O)c(NC(=O)c4ccc(O)c(CC=C(C)C)c4)c(=O)oc3c2C)OC1(C)C` (some centres not stated) as the compound, how does the inhibition read?
A: The inhibition was 2.82%.

Q: How did the inhibition turn out when `O=c1[nH]c(/C=C/c2cccc(Br)c2)nc2ccccc12` was run?
A: Its inhibition is -7.5%.

Q: For `COc1ccc(N2CCN(C(C)=C3C(=O)c4ccccc4C3=O)CC2)cc1`, which inhibition is on record?
A: Its inhibition is 2.82%.

Q: For `CC1(c2nnc(-c3ccncc3)o2)CC(c2cccnc2)=NO1` (configuration not stated), which inhibition is on record?
A: The inhibition was 7.77%.

Q: How did the inhibition turn out when `CC1(OC(=O)CCc2ccccc2)C(=O)C=C2C=C(c3ccc(C#N)cc3)N(CCc3ccccn3)C=C2C1=O` (configuration not stated) was run?
A: The inhibition was 27.9%.

Q: How did the inhibition turn out when `O=c1c2ccccc2ncn1/N=C/c1ccccc1` was run?
A: The inhibition was -0.07%.

Q: Which inhibition does the source give for `CCc1ccc(Nc2n[n+](-c3ccccc3)c(-c3cccc(Cl)c3Cl)s2)cc1` here?
A: The inhibition was 5.75%.

Q: Which inhibition does the source give for `CC(C)CNC(=O)C(=O)Nc1ccc(N(C)C)cc1` here?
A: The inhibition was 4.12%.

Q: With `O=C(OCC1O[C@@H](OC(=O)c2cc(O)c(O)c(O)c2)[C@@H](OC(=O)c2cc(O)c(O)c(O)c2)[C@@H](OC(=O)c2cc(O)c(O)c(O)c2)[C@@H]1OC(=O)c1cc(O)c(O)c(O)c1)c1cc(O)c(O)c(O)c1` (some centres not stated) as the compound, how does the inhibition read?
A: The inhibition was 43.9% (active).

Q: With `O=C(N/N=C/c1c[nH]c2ccccc12)c1ccccc1O` as the compound, how does the inhibition read?
A: The inhibition was -1.35%.

Q: `O=C(NCCC1CCCCN1S(=O)(=O)c1ccc(Cl)cc1)C(=O)NCc1ccco1` (configuration not stated) was tested. Which inhibition did it give?
A: The inhibition was -0.26%.

Q: With `CCN(CCCNC(=O)c1ccc2c(c1)NC(=O)CN2C)c1cccc(C)c1` as the compound, how does the inhibition read?
A: The inhibition was 52.9% (active).

Q: How did the inhibition turn out when `Nc1c(-c2ccccc2)nnn1Cc1ccccc1` was run?
A: Its inhibition is 16.3%.

Q: With `O=C(Nc1ccc2nc3n(c(=O)c2c1)CCCC3)c1ccc(Cl)nc1` as the compound, how does the inhibition read?
A: The inhibition was -3.93%.

Q: Which inhibition does the source give for `O=C(Nc1cc(N2CCOCC2)ncn1)NC1(C(F)(F)F)Oc2ccc(Cl)cc2O1` (configuration not stated) here?
A: The inhibition was 57.4% (active).
